# From the supplement of paper PMC4466140
# Biological target: AgAbp1
# Experiment: SPOT peptide array binding signal intensity (averaged, normalized) (arbitrary units (background-subtracted, floor 0; scale differs between SH3 domains)); higher = stronger binding of the SH3 domain to the peptide
# Outline: (§1)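 Cellulose membranes carried synthetic 15-mer peptides with cysteines swapped for serines. These were incubated overnight at 4°C with 10 μg/ml of GST-fused SH3 domains from four yeast species in TBS-based blocking buffer. Binding signal, detected with anti-GST antibody and quantified in Genespotter, is the normalized, background-subtracted spot intensity averaged over replicates, in arbitrary units specific to each domain.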
row,Binder,SPOT peptide array binding signal intensity
1,GDHPKGPPPPPPPPD,≤ 0

# Biological target: AgBbc1
# Experiment: as above
# Outline: as §1
row,Binder,SPOT peptide array binding signal intensity
1,GDHPKGPPPPPPPPD,≤ 0

# Biological target: AgBem1-D1
# Experiment: as above
# Outline: as §1
row,Binder,SPOT peptide array binding signal intensity
1,GDHPKGPPPPPPPPD,≤ 0

# Biological target: AgBzz1-D1
# Experiment: as above
# Outline: as §1
row,Binder,SPOT peptide array binding signal intensity
1,GDHPKGPPPPPPPPD,440

# Biological target: AgBzz1-D2
# Experiment: as above
# Outline: as §1
row,Binder,SPOT peptide array binding signal intensity
1,GDHPKGPPPPPPPPD,43

# Biological target: AgCyk3
# Experiment: as above
# Outline: as §1
row,Binder,SPOT peptide array binding signal intensity
1,GDHPKGPPPPPPPPD,≤ 0

# Biological target: AgFus1
# Experiment: as above
# Outline: as §1
row,Binder,SPOT peptide array binding signal intensity
1,GDHPKGPPPPPPPPD,3

# Biological target: AgHof1
# Experiment: as above
# Outline: as §1
row,Binder,SPOT peptide array binding signal intensity
1,GDHPKGPPPPPPPPD,≤ 0

# Biological target: AgHse1
# Experiment: as above
# Outline: as §1
row,Binder,SPOT peptide array binding signal intensity
1,GDHPKGPPPPPPPPD,≤ 0

# Biological target: AgLsb1
# Experiment: as above
# Outline: as §1
row,Binder,SPOT peptide array binding signal intensity
1,GDHPKGPPPPPPPPD,≤ 0

# Biological target: AgLsb4
# Experiment: as above
# Outline: as §1
row,Binder,SPOT peptide array binding signal intensity
1,GDHPKGPPPPPPPPD,≤ 0

# Biological target: AgMyo5
# Experiment: as above
# Outline: as §1
row,Binder,SPOT peptide array binding signal intensity
1,GDHPKGPPPPPPPPD,1010

# Biological target: AgNbp2
# Experiment: as above
# Outline: as §1
row,Binder,SPOT peptide array binding signal intensity
1,GDHPKGPPPPPPPPD,3

# Biological target: AgRvs167
# Experiment: as above
# Outline: as §1
row,Binder,SPOT peptide array binding signal intensity
1,GDHPKGPPPPPPPPD,≤ 0

# Biological target: AgSho1
# Experiment: as above
# Outline: as §1
row,Binder,SPOT peptide array binding signal intensity
1,GDHPKGPPPPPPPPD,3

# Biological target: AgSla1-D1-D2
# Experiment: as above
# Outline: as §1
row,Binder,SPOT peptide array binding signal intensity
1,GDHPKGPPPPPPPPD,≤ 0

# Biological target: AgSla1-D3
# Experiment: as above
# Outline: as §1
row,Binder,SPOT peptide array binding signal intensity
1,GDHPKGPPPPPPPPD,699

# Biological target: CaAbp1-D1
# Experiment: as above
# Outline: as §1
row,Binder,SPOT peptide array binding signal intensity
1,GDHPKGPPPPPPPPD,≤ 0

# Biological target: CaAbp1-D2
# Experiment: as above
# Outline: as §1
row,Binder,SPOT peptide array binding signal intensity
1,GDHPKGPPPPPPPPD,≤ 0

# Biological target: CaBbc1
# Experiment: as above
# Outline: as §1
row,Binder,SPOT peptide array binding signal intensity
1,GDHPKGPPPPPPPPD,≤ 0

# Biological target: CaBem1-D1
# Experiment: as above
# Outline: as §1
row,Binder,SPOT peptide array binding signal intensity
1,GDHPKGPPPPPPPPD,≤ 0

# Biological target: CaBzz1-D1
# Experiment: as above
# Outline: as §1
row,Binder,SPOT peptide array binding signal intensity
1,GDHPKGPPPPPPPPD,2370

# Biological target: CaBzz1-D2
# Experiment: as above
# Outline: as §1
row,Binder,SPOT peptide array binding signal intensity
1,GDHPKGPPPPPPPPD,1470

# Biological target: CaCyk3
# Experiment: as above
# Outline: as §1
row,Binder,SPOT peptide array binding signal intensity
1,GDHPKGPPPPPPPPD,4

# Biological target: CaFus1
# Experiment: as above
# Outline: as §1
row,Binder,SPOT peptide array binding signal intensity
1,GDHPKGPPPPPPPPD,19

# Biological target: CaHof1
# Experiment: as above
# Outline: as §1
row,Binder,SPOT peptide array binding signal intensity
1,GDHPKGPPPPPPPPD,≤ 0

# Biological target: CaHse1
# Experiment: as above
# Outline: as §1
row,Binder,SPOT peptide array binding signal intensity
1,GDHPKGPPPPPPPPD,3.5

# Biological target: CaLsb1
# Experiment: as above
# Outline: as §1
row,Binder,SPOT peptide array binding signal intensity
1,GDHPKGPPPPPPPPD,≤ 0

# Biological target: CaLsb4
# Experiment: as above
# Outline: as §1
row,Binder,SPOT peptide array binding signal intensity
1,GDHPKGPPPPPPPPD,≤ 0

# Biological target: CaMyo5
# Experiment: as above
# Outline: as §1
row,Binder,SPOT peptide array binding signal intensity
1,GDHPKGPPPPPPPPD,34

# Biological target: CaNbp2
# Experiment: as above
# Outline: as §1
row,Binder,SPOT peptide array binding signal intensity
1,GDHPKGPPPPPPPPD,≤ 0

# Biological target: CaRvs167
# Experiment: as above
# Outline: as §1
row,Binder,SPOT peptide array binding signal intensity
1,GDHPKGPPPPPPPPD,0.333

# Biological target: CaRvs167-3
# Experiment: as above
# Outline: as §1
row,Binder,SPOT peptide array binding signal intensity
1,GDHPKGPPPPPPPPD,1

# Biological target: CaSho1
# Experiment: as above
# Outline: as §1
row,Binder,SPOT peptide array binding signal intensity
1,GDHPKGPPPPPPPPD,≤ 0

# Biological target: CaSla1-D1-D2
# Experiment: as above
# Outline: as §1
row,Binder,SPOT peptide array binding signal intensity
1,GDHPKGPPPPPPPPD,≤ 0

# Biological target: CaSla1-D3
# Experiment: as above
# Outline: as §1
row,Binder,SPOT peptide array binding signal intensity
1,GDHPKGPPPPPPPPD,≤ 0

# Biological target: ScAbp1
# Experiment: as above
# Outline: as §1
row,Binder,SPOT peptide array binding signal intensity
1,GDHPKGPPPPPPPPD,≤ 0

# Biological target: ScBbc1
# Experiment: as above
# Outline: as §1
row,Binder,SPOT peptide array binding signal intensity
1,GDHPKGPPPPPPPPD,≤ 0

# Biological target: ScBem1-D1
# Experiment: as above
# Outline: as §1
row,Binder,SPOT peptide array binding signal intensity
1,GDHPKGPPPPPPPPD,≤ 0

# Biological target: ScBzz1-D1
# Experiment: as above
# Outline: as §1
row,Binder,SPOT peptide array binding signal intensity
1,GDHPKGPPPPPPPPD,1030

# Biological target: ScBzz1-D2
# Experiment: as above
# Outline: as §1
row,Binder,SPOT peptide array binding signal intensity
1,GDHPKGPPPPPPPPD,≤ 0

# Biological target: ScCyk3
# Experiment: as above
# Outline: as §1
row,Binder,SPOT peptide array binding signal intensity
1,GDHPKGPPPPPPPPD,≤ 0

# Biological target: ScFus1
# Experiment: as above
# Outline: as §1
row,Binder,SPOT peptide array binding signal intensity
1,GDHPKGPPPPPPPPD,≤ 0

# Biological target: ScHof1
# Experiment: as above
# Outline: as §1
row,Binder,SPOT peptide array binding signal intensity
1,GDHPKGPPPPPPPPD,≤ 0

# Biological target: ScHse1
# Experiment: as above
# Outline: as §1
row,Binder,SPOT peptide array binding signal intensity
1,GDHPKGPPPPPPPPD,16

# Biological target: ScLsb1
# Experiment: as above
# Outline: as §1
row,Binder,SPOT peptide array binding signal intensity
1,GDHPKGPPPPPPPPD,≤ 0

# Biological target: ScLsb2
# Experiment: as above
# Outline: as §1
row,Binder,SPOT peptide array binding signal intensity
1,GDHPKGPPPPPPPPD,≤ 0

# Biological target: ScLsb3
# Experiment: as above
# Outline: as §1
row,Binder,SPOT peptide array binding signal intensity
1,GDHPKGPPPPPPPPD,≤ 0

# Biological target: ScLsb4
# Experiment: as above
# Outline: as §1
row,Binder,SPOT peptide array binding signal intensity
1,GDHPKGPPPPPPPPD,≤ 0

# Biological target: ScMyo3
# Experiment: as above
# Outline: as §1
row,Binder,SPOT peptide array binding signal intensity
1,GDHPKGPPPPPPPPD,1170

# Biological target: ScMyo5
# Experiment: as above
# Outline: as §1
row,Binder,SPOT peptide array binding signal intensity
1,GDHPKGPPPPPPPPD,1020

# Biological target: ScNbp2
# Experiment: as above
# Outline: as §1
row,Binder,SPOT peptide array binding signal intensity
1,GDHPKGPPPPPPPPD,3

# Biological target: ScPex13
# Experiment: as above
# Outline: as §1
row,Binder,SPOT peptide array binding signal intensity
1,GDHPKGPPPPPPPPD,7.63e-06

# Biological target: ScRvs167
# Experiment: as above
# Outline: as §1
row,Binder,SPOT peptide array binding signal intensity
1,GDHPKGPPPPPPPPD,≤ 0

# Biological target: ScSho1
# Experiment: as above
# Outline: as §1
row,Binder,SPOT peptide array binding signal intensity
1,GDHPKGPPPPPPPPD,≤ 0

# Biological target: ScSla1-D1-D2
# Experiment: as above
# Outline: as §1
row,Binder,SPOT peptide array binding signal intensity
1,GDHPKGPPPPPPPPD,≤ 0

# Biological target: ScSla1-D3
# Experiment: as above
# Outline: as §1
row,Binder,SPOT peptide array binding signal intensity
1,GDHPKGPPPPPPPPD,≤ 0

# Biological target: SpAbp1-D1
# Experiment: as above
# Outline: as §1
row,Binder,SPOT peptide array binding signal intensity
1,GDHPKGPPPPPPPPD,≤ 0

# Biological target: SpBbc1
# Experiment: as above
# Outline: as §1
row,Binder,SPOT peptide array binding signal intensity
1,GDHPKGPPPPPPPPD,≤ 0

# Biological target: SpBzz1-D1
# Experiment: as above
# Outline: as §1
row,Binder,SPOT peptide array binding signal intensity
1,GDHPKGPPPPPPPPD,67

# Biological target: SpBzz1-D2
# Experiment: as above
# Outline: as §1
row,Binder,SPOT peptide array binding signal intensity
1,GDHPKGPPPPPPPPD,2

# Biological target: SpCyk3
# Experiment: as above
# Outline: as §1
row,Binder,SPOT peptide array binding signal intensity
1,GDHPKGPPPPPPPPD,≤ 0

# Biological target: SpHof1
# Experiment: as above
# Outline: as §1
row,Binder,SPOT peptide array binding signal intensity
1,GDHPKGPPPPPPPPD,≤ 0

# Biological target: SpHof1-2
# Experiment: as above
# Outline: as §1
row,Binder,SPOT peptide array binding signal intensity
1,GDHPKGPPPPPPPPD,≤ 0

# Biological target: SpHof1-3
# Experiment: as above
# Outline: as §1
row,Binder,SPOT peptide array binding signal intensity
1,GDHPKGPPPPPPPPD,≤ 0

# Biological target: SpHse1
# Experiment: as above
# Outline: as §1
row,Binder,SPOT peptide array binding signal intensity
1,GDHPKGPPPPPPPPD,1

# Biological target: SpLsb1
# Experiment: as above
# Outline: as §1
row,Binder,SPOT peptide array binding signal intensity
1,GDHPKGPPPPPPPPD,≤ 0

# Biological target: SpLsb4
# Experiment: as above
# Outline: as §1
row,Binder,SPOT peptide array binding signal intensity
1,GDHPKGPPPPPPPPD,≤ 0

# Biological target: SpMyo1
# Experiment: as above
# Outline: as §1
row,Binder,SPOT peptide array binding signal intensity
1,GDHPKGPPPPPPPPD,1570

# Biological target: SpNbp2
# Experiment: as above
# Outline: as §1
row,Binder,SPOT peptide array binding signal intensity
1,GDHPKGPPPPPPPPD,18.5

# Biological target: SpPex13
# Experiment: as above
# Outline: as §1
row,Binder,SPOT peptide array binding signal intensity
1,GDHPKGPPPPPPPPD,≤ 0

# Biological target: SpRvs167
# Experiment: as above
# Outline: as §1
row,Binder,SPOT peptide array binding signal intensity
1,GDHPKGPPPPPPPPD,≤ 0

# Biological target: SpSla1-D1-D2
# Experiment: as above
# Outline: as §1
row,Binder,SPOT peptide array binding signal intensity
1,GDHPKGPPPPPPPPD,≤ 0

# Biological target: SpSla1-D3
# Experiment: as above
# Outline: as §1
row,Binder,SPOT peptide array binding signal intensity
1,GDHPKGPPPPPPPPD,≤ 0
